Screens: PubChem BioAssay, Sanford-Burnham Center for Chemical Genomics
Most compounds without a hit are left out; they make up all but 4.1% or so of the library.
FAS TE block: blocks the thioesterase domain of human fatty acid synthase. P49327. recombinant FAS-TE, OMFH fluorogenic substrate, fluorescence endpoint. inhibition, % at 15 µM. actives 0.67% (n = 360,000). AID 602261;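 active = compounds whose normalised, plate-corrected inhibition of enzyme fluorescence in the single-dose primary screen is 50% or more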
GRIN3A LBD mod: modulates the human NR3A ligand-binding domain; NR3A LBD differential scanning fluorimetry, Tm shift; 0% = protein alone, 100% = glycine-bound protein; Tm shift relative to glycine control, % at 25 µM; actives 2.5% (n = 340,000);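 active = melting temperature shift of at least 10% of the positive control shift, at one fixed dose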
MPTP block: blocks calcium-induced mitochondrial swelling | isolated mouse mitochondria, Ca2+ swelling absorbance, 30 min | inhibition, % at 10 µM | actives 1.4% (n = 360,000) | AID 602449;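 active = inhibition of 50% or more, scaled per plate between neutral and stimulator controls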
pCIP destab: p/CIP protein destabilization | actives 0.01% (n = 290,000) | decrease of EGFP signal, % at 10 µM | F442A p/CIP-EGFP cells, EGFP fluorescence, 16 h | Q05BA5;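 active = EGFP signal decrease of at least 30% at 10 µM or well 3 SD below plate mean, unless failing retest; inactive = the rest, including hits failing retest or dose response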
Target sequence (Q05BA5 1-1403): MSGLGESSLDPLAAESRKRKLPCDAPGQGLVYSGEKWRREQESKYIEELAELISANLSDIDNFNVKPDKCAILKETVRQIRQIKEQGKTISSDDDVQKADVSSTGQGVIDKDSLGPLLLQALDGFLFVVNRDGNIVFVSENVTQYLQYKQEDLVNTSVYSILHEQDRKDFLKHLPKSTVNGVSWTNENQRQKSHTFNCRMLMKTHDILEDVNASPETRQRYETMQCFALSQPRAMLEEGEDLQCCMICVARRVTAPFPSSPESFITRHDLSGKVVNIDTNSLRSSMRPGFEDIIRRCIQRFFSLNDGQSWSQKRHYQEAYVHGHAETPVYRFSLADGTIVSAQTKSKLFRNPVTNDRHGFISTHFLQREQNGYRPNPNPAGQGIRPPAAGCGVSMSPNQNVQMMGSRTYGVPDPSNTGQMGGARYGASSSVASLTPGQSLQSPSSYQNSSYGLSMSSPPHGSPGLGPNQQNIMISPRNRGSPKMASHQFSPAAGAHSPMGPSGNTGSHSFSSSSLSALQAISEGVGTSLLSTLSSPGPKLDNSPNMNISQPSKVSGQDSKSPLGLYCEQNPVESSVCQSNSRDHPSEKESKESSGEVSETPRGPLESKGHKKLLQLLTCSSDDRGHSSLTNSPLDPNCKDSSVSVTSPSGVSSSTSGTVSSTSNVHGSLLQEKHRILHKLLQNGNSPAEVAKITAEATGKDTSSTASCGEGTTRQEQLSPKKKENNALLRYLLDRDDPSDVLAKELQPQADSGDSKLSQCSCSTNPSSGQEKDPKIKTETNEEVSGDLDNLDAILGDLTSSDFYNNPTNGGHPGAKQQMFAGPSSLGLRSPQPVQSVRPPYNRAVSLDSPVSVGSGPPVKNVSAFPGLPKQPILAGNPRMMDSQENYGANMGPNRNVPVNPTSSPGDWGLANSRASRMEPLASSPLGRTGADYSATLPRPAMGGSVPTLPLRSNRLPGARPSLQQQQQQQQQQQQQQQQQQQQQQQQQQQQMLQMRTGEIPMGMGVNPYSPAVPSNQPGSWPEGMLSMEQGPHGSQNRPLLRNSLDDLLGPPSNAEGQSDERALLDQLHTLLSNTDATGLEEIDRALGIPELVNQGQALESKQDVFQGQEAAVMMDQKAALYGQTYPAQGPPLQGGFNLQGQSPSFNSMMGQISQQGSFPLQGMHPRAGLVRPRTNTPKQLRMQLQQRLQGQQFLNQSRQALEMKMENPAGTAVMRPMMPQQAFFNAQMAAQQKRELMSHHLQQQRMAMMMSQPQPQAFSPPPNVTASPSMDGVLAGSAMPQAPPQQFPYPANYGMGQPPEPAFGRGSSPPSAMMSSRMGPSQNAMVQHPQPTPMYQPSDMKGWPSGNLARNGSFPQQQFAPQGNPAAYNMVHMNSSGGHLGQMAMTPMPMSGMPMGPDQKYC
beta cell repl: inducers of beta-cell replication in MIN6 cells; proliferation, % at 10 µM; actives 0.29% (n = 330,000); MIN6 cells proliferation, ATPlite luminescence, 48 h; cells starved in 0.2% serum; 100% = growth in 10% serum;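 active = compounds whose signal lies at least 3.5 SD above the mean of all wells on their plate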
Rh123 counter: mitochondrial membrane potential, counter-screen; actives 78% (n = 5,000); inhibition, % at 10 µM; isolated mitochondria, Rhodamine 123 fluorescence; shares compounds with MPTP block; in the data active = inhibition above about 22%
MPTP swell DR: MPTP inhibition, dose response swelling confirmation; actives 58% (n = 780); AID 651561; shares compounds with MPTP block; IC50, µM; isolated mitochondria swelling, absorbance; in the data active = IC50 below about 20 µM
MPTP counter DR: active in counter-screen for permeability transition pore inhibitors. shares compounds with MPTP block. isolated mitochondria counterscreen, fluorescence read-out. IC50, µM. actives 49% (n = 780); in the data active = IC50 below about 80 µM
Each line names hits and unclear results; the compound was inactive in the other large screens (follow-up assays come after a bar, where shown).

COc1ccccc1CNc1nc(NCCOc2ccccc2)c2sccc2n1	MPTP block 60 (no result: GRIN3A LBD mod, pCIP destab, beta cell repl) | Rh123 counter 91
NC[C@@H]1O[C@H](C23CC4CC(CC(C4)C2)C3)Cc2c1ccc(O)c2O	MPTP block 94 | Rh123 counter inactive
O=C(NCc1cccc(C(F)(F)F)c1)c1ccc2sc([C@H]3C[C@H](O)[C@@H](CO)O3)nc2c1	none (no result: GRIN3A LBD mod, pCIP destab, beta cell repl)
Cc1ccc(Cn2cc(CN3CC(N4CCN(Cc5ccccc5F)CC4)CS3(=O)=O)nn2)cc1 (stereo not given)	none (no result: GRIN3A LBD mod, pCIP destab, beta cell repl)
CN(C)S(=O)(=O)c1ccc(Cl)c(C(=O)Nc2nc3ccccc3[nH]2)c1	none
O=C(Nc1ccc2c(c1)OCO2)C1Cc2c(-c3ccc4c(c3)OCO4)ccnc2O1 (stereo not given)	none (no result: GRIN3A LBD mod, pCIP destab, beta cell repl)
O=C(CCC(=O)OCC(=O)c1ccc(F)cc1)NC1CCCCC1	none
Cc1cc(C)c2c(N)c(-c3nc4ccccc4[nH]3)sc2n1	none
O=C(Nc1ccncc1)Nc1ccc(F)c(Cl)c1	MPTP block 92 | Rh123 counter 107
O=C(NCCCSc1ccccc1)c1cc(Cl)ccc1O	GRIN3A LBD mod 12, MPTP block 82 | Rh123 counter 83
COCCn1c(C)cc(C(=O)CN2C(=O)C(=O)N(CCC3=CCCCC3)C2=O)c1C	none (no result: GRIN3A LBD mod, pCIP destab, beta cell repl)
O=C(Nc1ccccc1)Nc1nc(-c2ccccc2)cs1	GRIN3A LBD mod 23, MPTP block 85 | Rh123 counter 80
O=C(Nc1cccc(S(=O)(=O)Nc2ccccc2Cl)c1)c1ccc(Cl)nc1	MPTP block 62 | Rh123 counter 56
COc1cccc(SCc2noc(C(=O)NCCCN3CCOCC3)c2C(=O)NCCCN2CCOCC2)c1	none (no result: pCIP destab)
Cc1ccc(CN2CC(N3CCN(CC4CC4)CC3)CS2(=O)=O)cc1 (stereo not given)	none (no result: GRIN3A LBD mod, pCIP destab, beta cell repl)
O=C(NC(NC(=S)Nc1ccc(Cl)cc1)C(Cl)(Cl)Cl)c1ccco1 (stereo not given)	GRIN3A LBD mod 13, MPTP block 96 | Rh123 counter 84
CC(C)COc1ccc(S(=O)(=O)NNC(=O)c2cc3ccccc3o2)cc1	MPTP block 60 | Rh123 counter 50
CC(=O)c1ccc(N2CCN(c3ccccc3O)CC2)c([N+](=O)[O-])c1	MPTP block 85 | Rh123 counter 81
CC12CN3CC(C)(CN(C1)C3c1cc(Br)ccc1O)C2=O (stereo not given)	none
N#C/C(=C\c1ccc(Sc2nc3ccccc3[nH]2)o1)c1ccccc1	MPTP block 93 | Rh123 counter 84
CN(C(=O)Cn1cc(C(F)(F)F)ccc1=O)c1c(N)n(Cc2ccccc2)c(=O)[nH]c1=O	none
Cc1cc(SCC(=O)Nc2ccc(O)cc2)n2nc(C)c(-c3ccccc3)c2n1	none
c1ccc(Sc2cccc3ccccc23)c(CNC2=NCCN2)c1	MPTP block 101 | Rh123 counter 29
CC(C)(C)NC(=O)C(C1CC1)n1c(=O)c(-c2ccco2)nc2ccccc21 (stereo not given)	none (no result: FAS TE block, GRIN3A LBD mod, pCIP destab, beta cell repl)
CC(C)(C)c1ccc(C2CC2C(=O)N/N=C\c2ccc[nH]2)cc1 (stereo not given)	MPTP block 105 | Rh123 counter 98
C=CCCc1ccc(C#N)c(SCc2c(C(=O)OCC)c3cc(OC(C)=O)c(Br)cc3n2C)n1	MPTP block 71 | Rh123 counter 76
C=CCC(NC(=O)N(C)C)(C(C)=O)C(=O)OC (stereo not given)	none (no result: FAS TE block, GRIN3A LBD mod, pCIP destab, beta cell repl)
CC1(C)C(=O)OC(c2cc(Br)ccc2O)C(C)(C)C1=O (stereo not given)	MPTP block 82 | Rh123 counter 89
COc1ccc([C@@H]2CC(=O)[C@@H]3CN(S(=O)(=O)c4ccc(C)cc4)[C@H](c4cccc(Cl)c4)C[C@@H]3N2S(=O)(=O)c2ccccc2)cc1	none (no result: GRIN3A LBD mod, pCIP destab, beta cell repl)
COc1ccccc1CNc1nc(NCc2ccc3occc3c2)c2sccc2n1	MPTP block 72 (no result: GRIN3A LBD mod, pCIP destab, beta cell repl) | Rh123 counter 99
O=C(Nc1ccc(Cl)c(Cl)c1)Nc1nc(-c2ccccc2)cs1	GRIN3A LBD mod 160, MPTP block 74 | Rh123 counter 73
CC(C)(C)C1CCN2CCCC(c3ccc([N+](=O)[O-])cc3)(C1)C21OCCO1 (stereo not given)	none (no result: GRIN3A LBD mod, pCIP destab, beta cell repl)
Cc1ccc2nc(N(CCN(C)C)C(=O)/C=C/c3cccs3)sc2c1	MPTP block 99 | Rh123 counter inactive | MPTP swell DR 7.5 | MPTP counter DR inactive
O=[N+]([O-])c1ccc(N2CCN(Cc3ccccc3)CC2)c2c1no[n+]2[O-]	MPTP block 98 (no result: GRIN3A LBD mod, pCIP destab, beta cell repl) | Rh123 counter inactive
CCOC(=O)C1(Cc2ccccc2)CCN(Cc2cnn(-c3ccccc3)c2)CC1	MPTP block 62 | Rh123 counter inactive | MPTP swell DR 15 | MPTP counter DR 33
O=C1O[C@@H](c2ccccc2)C[C@@H](O)C(=O)CCCCc2ccccc21	none (no result: GRIN3A LBD mod, pCIP destab, beta cell repl)
CN(C)c1ccc(/C=C/C=C2/SC(=S)N(c3ccccc3)C2=O)cc1	MPTP block 58 | Rh123 counter inactive
Cc1cc(NC(=S)Nc2ccccc2)ccc1Br	MPTP block 71 | Rh123 counter 79
CC(C)(C)CN1CCNC[C@H]1Cc1cccc2ccccc12	MPTP block 55 (no result: pCIP destab) | Rh123 counter inactive | MPTP swell DR 7.1 | MPTP counter DR 66
Cc1ccccc1COC(=O)c1cc([N+](=O)[O-])ccc1N1CCOCC1	none
S=C(NCCC(c1ccccc1)c1ccccc1)Nc1cccc(Cl)c1	GRIN3A LBD mod 15.8, MPTP block 97.5 | Rh123 counter 87.3
COC(=O)c1ccc(N2CCN(S(=O)(=O)c3ccc(C)cc3)CC2)c([N+](=O)[O-])c1	MPTP block 56 | Rh123 counter 65
Nc1[nH]c(C(=O)c2ccccc2)c(-c2ccc(Cl)cc2)c1C(=O)NCCc1c[nH]c2ccccc12	none (no result: GRIN3A LBD mod, pCIP destab, beta cell repl)
N#Cc1c(C(F)(F)F)cc(-c2cccc(Cl)c2)[nH]c1=O	MPTP block 94.1 | Rh123 counter 89.3
NCCCn1c(C(=O)c2ccc(Cl)cc2)c2ccc(C(F)(F)F)cc2[n+]1[O-]	MPTP block 65 (no result: pCIP destab) | Rh123 counter inactive | MPTP swell DR 8.7 | MPTP counter DR inactive
CCOc1ccc(NS(=O)(=O)c2ccc(N)cc2)cc1	none
Cc1ccc2nc(/C(C#N)=C\c3ccc(Oc4ccc(C(F)(F)F)cc4[N+](=O)[O-])cc3)[nH]c2c1	MPTP block 99 | Rh123 counter 59
CCOCCCNCc1cn(-c2ccc(F)cc2F)nc1-c1ccccc1C	MPTP block 58 | Rh123 counter inactive | MPTP swell DR 15 | MPTP counter DR 60
Cc1cn([C@H]2C[C@H](O)[C@@H](/C=C/C(=O)NCCC(C)C)O2)c(=O)[nH]c1=O	none (no result: GRIN3A LBD mod, pCIP destab, beta cell repl)
NC(c1ccccc1)c1csc(Nc2ccccn2)n1 (stereo not given)	none (no result: GRIN3A LBD mod, pCIP destab, beta cell repl)
CN(C)Cc1ccccc1Sc1cccc2ccccc12	MPTP block 66 (no result: beta cell repl) | Rh123 counter inactive | MPTP swell DR 11 | MPTP counter DR 61
CN(C)S(=O)(=O)Oc1cccc(C(=O)Nc2ccc(Cl)c(Cl)c2)c1	MPTP block 96 | Rh123 counter 91
CCN(c1ccccc1)S(=O)(=O)c1c[nH]c2ccc([N+](=O)[O-])cc12	none
Cc1cc2c(NC(=O)Nc3ccc(C(F)(F)F)cc3)cccc2nn1	MPTP block 86 | Rh123 counter 85
c1ccc2c(N3CCCCC3)nc(N3CCCCC3)nc2c1	none
CC(=O)NNC(=S)Nc1cc(S(=O)(=O)N(C)C)ccc1C	none
CCOCCCN(C(=O)c1snc(C(N)=O)c1N)C(C(=O)NC1CCCC1)c1ccc(F)cc1 (stereo not given)	none
Cc1ccc(-c2nn(-c3ccccc3)cc2C=C2SC(=S)N(CCS(=O)(=O)O)C2=O)cc1	none (no result: GRIN3A LBD mod, pCIP destab, beta cell repl)
